Several values for one entry are separate records, joined by “and”; a condition that tells them apart may be missing. Equal entries are not always repeated. Results filed as inconclusive are left out. Where a call stands in place of a potency, no number is given. More than one record can exist for a structure, and the calls need not agree. Activity calls are given as the source filed them. Unless noted, the call rests on the fitted dose curve; in most records, active means well fitted curve in the direction sought with a large enough effect in the repeat runs; inconclusive means weak or mixed curves; inactive means no such curve, though single readings can be large; an effect the other way counts as inactive or inconclusive.
Assays:
[1] = qHTS assay for small molecule agonists of the p53 signaling pathway (AID 651631; calls by dose curve; further: nearly all actives have a fitted effect of over 15% in size; further: potency means the concentration at half of the fitted maximal effect)
Procedure, shortened: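 Beta-lactamase reporter activity under p53 response elements was quantified in HCT-116 cells by FRET fluorescence, following 16 h incubation with test compounds at 37 °C and 2 h substrate development at room temperature.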

[2] = qHTS assay for small molecules that induce genotoxicity in human embryonic kidney cells expressing luciferase-tagged ATAD5 (AID 651632); further: nearly all actives have a fitted effect of over 15% in size; further: potency means the concentration at half of the fitted maximal effect
Procedure, shortened: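 A rise in luciferase signal from ATAD5-tagged HEK293T cells marks genetic stress. Cells were exposed to compounds for 16 hr at 37C, 5% CO2, then luciferase was quantified after a 30 min room-temperature incubation with Amplite.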

[3] = qHTS assay for small molecules that induce genotoxicity in human embryonic kidney cells expressing luciferase-tagged ATAD5 - cell viability (AID 651634; calls by dose curve; further: nearly all actives have a fitted effect of over 25% in size; further: potency means the concentration at half of the fitted maximal effect)
Procedure, shortened: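 Cytotoxicity counter-readout: after 15.5 hr compound treatment at 37C, live-cell protease activity in ATAD5-luciferase HEK293T cells measured by CellTiter-Fluor fluorescence, 30 min development at 37C.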

[4] = qHTS assay for small molecule disruptors of the mitochondrial membrane potential - cell viability (AID 720634; calls by dose curve; further: nearly all actives have a fitted effect of over 20% in size; further: potency means the concentration at half of the fitted maximal effect)
Procedure, shortened: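 Cytotoxicity was quantified from ATP content by CellTiter-Glo luminescence in the same wells as the MMP dye read-out. HepG2 (2,000 cells/well) were plated overnight and exposed to compounds for 1 hr at 37 C.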

[5] = qHTS assay for small molecule disruptors of the mitochondrial membrane potential (AID 720635); further: potency means the concentration at half of the fitted maximal effect
Procedure, shortened: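 HepG2 cells exposed to compound 1 hr at 37C, then Mito-MPS dye 30 min. Ratio read of aggregate (540/590 nm) versus monomer (490/535 nm) fluorescence.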

[6] = qHTS assay to test for compound auto fluorescence at 590 nm (red) in HepG2 cells (AID 720674)
Procedure, shortened: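 HepG2 cells, 2,000 per well in MEM with 10% FBS, attached overnight at 37 C, then got 23 nL compound or DMSO. After 1 hr at 37 C, 5% CO2, red fluorescence was read at 540/590 nm against Rose Bengal sodium as reference.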

[7] = qHTS assay to test for compound auto fluorescence at 535 nm (green) in HepG2 cells (AID 720675)
[8] = qHTS assay to test for compound auto fluorescence at 460 nm (blue) in HEK293 cells (AID 720678); further: potency means the concentration at half of the fitted maximal effect
Procedure, shortened: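 After cell attachment (4-5 hr, 37C), compounds were pinned onto HEK293 monolayers in 10% dialyzed FBS medium. The blue channel (405/460 nm) was read following overnight culture. Equivalency was calculated against triamterene.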

[9] = qHTS assay to test for compound auto fluorescence at 590 nm (red) in HEK293 cells (AID 720679)
Procedure, shortened: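 Plates of HEK293 cells (10% dialyzed FBS) are treated with 23 nL compound or DMSO vehicle after a 4-5 hr attachment period, incubated overnight at 37C, and read for red fluorescence at 540/590nm.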

[10] = qHTS assay for small molecule agonists of the p53 signaling pathway - cell viability (AID 651633; calls by dose curve; further: nearly all actives have a fitted effect of over 30% in size; further: potency means the concentration at half of the fitted maximal effect)
Procedure, shortened: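 p53RE-bla cells were treated with compound for 16 hours at 37 C. Cytotoxicity was then measured as CellTiter-Glo luminescence after 30 min at room temperature.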
Tags describe the fitted curve by direction and shape or compound fluorescence and quenching.

SMILES	Potency [1]	Potency [2]	Potency [3]	Potency [4]	Potency [5]	outcome [6]	Potency [7]	Potency [8]	outcome [9]	Potency [10]
NCCCC(=O)O	inactive	inactive	inactive	inactive	inactive	inactive	inactive	inactive	inactive	–
O=C1c2ccccc2C(=O)C1c1ccc(F)cc1	inactive	inactive	inactive	inactive	inactive	inactive	inactive	inactive	–	–
CN1[C@@H](CC(=O)c2ccccc2)CCC[C@H]1C[C@H](O)c1ccccc1	inactive	inactive	inactive	inactive	–	inactive	inactive	inactive	inactive	–
CCN(CC)C(=O)c1cccnc1	inactive	inactive	inactive	–	inactive	inactive	inactive	inactive	inactive	–
COc1cc(NS(C)(=O)=O)ccc1Nc1c2ccccc2nc2ccccc12	1.68 µM (active)	–	–	inactive	–	inactive	–	11.2 µM [fluorescent] (active)	–	18.8 µM (active)
C[S+](C)CCC(N)C(=O)O (stereo not drawn)	inactive	inactive	inactive	inactive	inactive	inactive	inactive	inactive	–	–
COc1cc2c(cc1O)CCN[C@]21CS[C@@H]2c3c(OC(C)=O)c(C)c4c(c3[C@H](COC1=O)N1[C@@H]2[C@H]2c3c(cc(C)c(OC)c3O)C[C@@H]([C@@H]1O)N2C)OCO4	8.4 nM (active) and 12.2 nM (active)	inactive and 243 nM (active)	0.0422 µM (active)	inactive	–	inactive	–	inactive	inactive	–
COc1cc(/C=C/C(=O)CC(=O)/C=C/c2ccc(O)c(OC)c2)ccc1O	13.3 µM (active) and 13.8 µM (active)	inactive	inactive	11.9 µM (active) and 21.8 µM (active)	750 nM (active) and 1.68 µM (active) and 548 nM (active)	inactive	inactive	–	–	–
CC(C)(S)C(=O)N[C@@H](CS)C(=O)O	inactive	–	inactive	inactive	inactive	inactive	inactive	inactive	inactive	inactive
c1ccc(-c2ccc(C(c3ccccc3)n3ccnc3)cc2)cc1 (stereo not drawn)	29.8 µM (active)	inactive	inactive	inactive	–	inactive	–	inactive	inactive	–
CC(=O)Nc1ccc(OC(C)=O)cc1	inactive	inactive	–	–	–	inactive	–	–	inactive	inactive
NCC1CCC(C(=O)O)CC1 (stereo not drawn)	inactive	inactive	inactive	inactive	inactive	inactive	–	inactive	inactive	–
CC(C)c1ncc([N+](=O)[O-])n1C	inactive	inactive	–	inactive	–	inactive	inactive	inactive	inactive	inactive
NCC(O)CC(=O)O (stereo not drawn)	inactive	inactive	inactive	inactive	inactive	inactive	inactive	inactive	inactive	–
COc1cc([C@@H]2c3cc4c(cc3[C@@H](O[C@@H]3O[C@@H]5CO[C@@H](C)O[C@H]5[C@H](O)[C@H]3O)[C@H]3COC(=O)[C@H]23)OCO4)cc(OC)c1O	1.88 µM (active) and 761 nM (active)	inactive	–	inactive	–	inactive	inactive	inactive	–	–
C=CC1=C(C(=O)O)N2C(=O)[C@@H](NC(=O)/C(=N\O)c3csc(N)n3)[C@H]2SC1 (stereo in doubt)	inactive	inactive	inactive	inactive	inactive	inactive	inactive	inactive	inactive	–
Cc1cc(-c2ccc(N=Nc3ccc4c(S(=O)(=O)O)cc(S(=O)(=O)O)c(N)c4c3O)c(C)c2)ccc1N=Nc1ccc2c(S(=O)(=O)O)cc(S(=O)(=O)O)c(N)c2c1O	inactive	inactive	–	inactive	–	inactive	–	inactive	inactive	inactive
Cc1ccc(C(C)(C)c2ccc(C)cc2)cc1	inactive	inactive	–	inactive	inactive	inactive	inactive	inactive	inactive	–
CCC1OC(=O)C[C@@H](O)[C@H](C)[C@@H](O[C@@H]2O[C@H](C)C[C@H](N(C)C)[C@H]2O)[C@@H](CC=O)C[C@@H](C)C(=O)/C=C/[C@]2(C)OC2C1C (stereo partly drawn)	29.8 µM (active)	inactive	inactive	inactive	inactive	inactive	inactive	–	inactive	–
CC(=O)OCC1=C(C(=O)O)N2C(=O)[C@@H](NC(=O)Cc3ccccc3)[C@H]2SC1	inactive	inactive	–	inactive	inactive	inactive	inactive	inactive	inactive	–

SMILES	Potency [1]	Potency [2]	Potency [3]	Potency [4]	Potency [5]	outcome [6]	Potency [7]	Potency [8]	outcome [9]	Potency [10]
CCC[C@@H]1C[C@@H](C(=O)N[C@@H]([C@H]2O[C@H](SC)[C@H](OP(=O)(O)O)[C@@H](O)[C@H]2O)[C@H](C)Cl)N(C)C1	inactive	inactive	–	–	inactive	inactive	inactive	inactive	inactive	inactive
CO[C@H](C(=O)[C@@H](O)[C@@H](C)O)C1Cc2cc3cc(O[C@H]4C[C@@H](O[C@H]5C[C@@H](O)[C@H](O)[C@@H](C)O5)[C@@H](O)[C@@H](C)O4)c(C)c(O)c3c(O)c2C(=O)[C@H]1O[C@H]1C[C@@H](O[C@H]2C[C@@H](O[C@H]3C[C@](C)(O)[C@H](O)[C@@H](C)O3)[C@H](O)[C@@H](C)O2)[C@H](O)[C@@H](C)O1 (stereo partly drawn)	42.2 nM (active) and 53.1 nM (active)	inactive	inactive	–	27.8 µM (active)	inactive	–	inactive	inactive	–
C[S+](CC[C@H](N)C(=O)O)C[C@H]1O[C@@H](n2cnc3c(N)ncnc32)[C@H](O)[C@@H]1O (stereo partly drawn)	inactive	inactive	inactive	inactive	–	inactive	–	inactive	inactive	–
CC(C)C[C@H](NC(=O)[C@@H](COC(C)(C)C)NC(=O)[C@H](Cc1ccc(O)cc1)NC(=O)[C@H](CO)NC(=O)[C@H](Cc1c[nH]c2ccccc12)NC(=O)[C@H](Cc1cnc[nH]1)NC(=O)[C@@H]1CCC(=O)N1)C(=O)N[C@@H](CCCN=C(N)N)C(=O)N1CCC[C@H]1C(=O)NNC(N)=O	inactive	inactive	inactive	inactive	inactive	inactive	inactive	inactive	inactive	–
O=C(O)/C=C/C(O)c1ccc(Cl)cc1 (stereo not drawn)	inactive	inactive	inactive	inactive	inactive	inactive	inactive	inactive	inactive	–
N=C(N)c1ccc(/C=C/c2ccc(C(=N)N)cc2O)cc1	inactive	inactive	inactive	inactive	1.97 µM (active)	inactive	inactive	inactive	inactive	–
CO/N=C(\C(=O)N[C@@H]1C(=O)N2C(C(=O)[O-])=C(C[n+]3cccc4c3CCC4)CS[C@H]12)c1csc(N)n1	inactive	inactive	inactive	inactive	inactive	inactive	inactive	–	–	–
Cc1cc(N)c2ccccc2[n+]1CCCCCCCCCC[n+]1c(C)cc(N)c2ccccc21	–	inactive	inactive	inactive	inactive	inactive	inactive	inactive	inactive	inactive
O=C(CCCCCCCCc1cccnc1)N1CCC(C=C(c2ccccc2)c2ccccc2)CC1	–	inactive	61.1 µM (active)	19.3 µM (active)	24.3 µM (active)	inactive	inactive	inactive	inactive	24.3 µM (active)
CC[C@H](C)C(=O)O[C@H]1CCC=C2C=C[C@H](C)[C@H](CC[C@@H]3C[C@@H](O)CC(=O)O3)[C@H]21	–	inactive	inactive	inactive	–	inactive	inactive	inactive	–	inactive
O=C1CCC(c2ccc(-n3ccnc3)cc2)=NN1	–	inactive	inactive	inactive	inactive	inactive	inactive	inactive	inactive	inactive
CC(C)C[C@@H](NC(=O)[C@@H](O)[C@H](N)Cc1ccccc1)C(=O)O	–	inactive	inactive	inactive	inactive	inactive	inactive	inactive	inactive	inactive
CCCCCCCCCCCCCCCC(=O)OC[C@H](COP(=O)([O-])OCC[N+](C)(C)C)OC(=O)CCCCCCCCCCCCCCC	–	inactive	inactive	inactive	inactive	inactive	inactive	inactive	inactive	inactive
O=C(O)c1cc2cc(Cc3cccnc3)ccc2o1	–	inactive	inactive	inactive	inactive	inactive	–	inactive	inactive	inactive
CCCCCCCC[N+](C)(C)CCCCCCCC	–	inactive	inactive	inactive	21.1 µM (active) and 23.7 µM (active)	inactive	inactive	–	inactive	inactive
CON=C1C[C@]2(C[C@@H]3C[C@@H](C/C=C(\C)C[C@@H](C)/C=C/C=C4\CO[C@@H]5[C@H](O)C(C)=C[C@@H](C(=O)O3)[C@]45O)O2)O[C@H](/C(C)=C/C(C)C)[C@H]1C	–	inactive	11.9 µM (active) and 8.41 µM (active)	inactive	13.3 µM (active)	inactive	inactive	inactive	inactive	11.9 µM (active) and 8.41 µM (active)
CO[C@H]1C[C@@H]2CC[C@@H](C)[C@@](O)(O2)C(=O)C(=O)N2CCCC[C@H]2C(=O)O[C@H]([C@H](C)C[C@@H]2CC[C@@H](O)[C@H](OC)C2)CC(=O)[C@H](C)C=C(C)[C@@H](O)[C@@H](OC)C(=O)[C@H](C)C[C@H](C)/C=C/C=CC=C1C	–	inactive	29.8 µM (active) and 26.6 µM (active)	inactive	17.6 µM (active) and 19.7 µM (active)	inactive	inactive	inactive	inactive	21.1 µM (active) and 23.7 µM (active)
N[C@@H](Cc1ccc(O)c(O)c1)C(=O)O	–	inactive	inactive	inactive	–	inactive	inactive	inactive	–	inactive
O=[N+]([O-])c1ccc(O)c2ncccc12	–	inactive	21.1 µM (active)	inactive	6.68 µM (active)	inactive	–	inactive	–	26.6 µM (active)

Reference: PubChem BioAssay (Tox21)
